Source: PubChem BioAssay
Several values for one entry are separate records, joined by “and”; a condition that tells them apart may be missing. Identical values can stand only once. A number with no mark means an inactive call. The rule behind the calls is not given here.

test system: Aerobactin synthetase IucA (Klebsiella pneumoniae hvKP1); assay: IucA enzyme inhibition, primary screen, biochemical, Spectrum library (AID 1346200); settings: malachite green pyrophosphate, A620, at 8 µM, hits give low values;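 note: 100% = wells without compound and 0% = wells lacking enzyme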

Row | SMILES | activity remaining
1 | CC1(C)S[C@@H]2[C@H](NC(=O)[C@H](N)c3ccccc3)C(=O)N2[C@H]1C(=O)O | 101%
2 | COc1ccc(CCN2CCC(Nc3nc4ccccc4n3Cc3ccc(F)cc3)CC2)cc1 | 124%
3 | Clc1ccccc1CN1CCc2sccc2C1 | 109%
4 | CN(C)CCC(c1ccc(Br)cc1)c1ccccn1 (stereo not given) | 123% and 96.1%
5 | CCn1cc(C(=O)O)c(=O)c2cc(F)c(N3CCNCC3)nc21 | 91.3%
6 | Cc1cc(O)cc(=O)o1 | 116%
7 | CC1(C)O[C@H]2[C@H](O)C[C@](O)(C(N)=O)C[C@H]2O1 | 109%
8 | C[C@@H]1O[C@@H](O[C@H]2[C@@H](Oc3cc(O)c4c(c3)O[C@H](c3ccc(O)cc3)CC4=O)O[C@H](CO)[C@@H](O)[C@@H]2O)[C@H](O)[C@H](O)[C@H]1O | 117%
9 | Oc1ccc(Cl)cc1Cc1cc(Cl)ccc1O | 108%
10 | CC(=O)Oc1ccc2c(c1)CCC1C2CC[C@@]2(C)C1CC[C@@H]2OC(C)=O (stereo not given in full) | 120%
11 | COC1=CC(=O)C=C(OC)C1=O | 99.1%
12 | CCCCC1=NC2(CCCC2)C(=O)N1Cc1ccc(-c2ccccc2-c2nn[nH]n2)cc1 | 121%
13 | O=C(OCc1ccccc1)c1ccccc1 | 108%
14 | COc1ccc(-c2coc3cc(O)ccc3c2=O)c(O)c1O | 114%
15 | CC(=O)N1CCN(c2ccc(OCC3CO[C@](Cn4ccnc4)(c4ccc(Cl)cc4Cl)O3)cc2)CC1 (stereo not given in full) | 97%
16 | CC(C)=CCc1c2c(c3occ(-c4ccc(O)c(O)c4)c(=O)c3c1O)C=CC(C)(C)O2 | 120%
17 | COc1ccnc(CS(=O)c2nc3ccc(OC(F)F)cc3[nH]2)c1OC (stereo not given) | 127%
18 | COc1ccc(-c2cc(=O)c3c(O)cc(O[C@H]4O[C@H](CO[C@@H]5O[C@@H](C)[C@H](O)[C@@H](O)[C@H]5O)[C@@H](O)[C@H](O)[C@H]4O)cc3o2)cc1 | 101%
19 | Cc1nc(N)cc(C[n+]2csc(CCO)c2C)n1 | 83.3%
20 | CC[C@]12CCCN3CCc4c(n(c5ccccc45)C(=O)C1)[C@@H]32 | 101%

Row | SMILES | activity remaining
21 | Nc1nc2c(c(=O)[nH]1)N(C=O)C(CNc1ccc(C(=O)N[C@@H](CCC(=O)O)C(=O)O)cc1)CN2 (stereo not given in full) | 104%
22 | O=C1c2cccc(O)c2C(=O)c2c(O)cccc21 | 93.6%
23 | CC(=O)O[C@@H]1c2c(ccc3ccc(=O)oc23)OC(C)(C)[C@@H]1OC(=O)CC(C)C | 103%
24 | COC(=O)C1=CO[C@@H](C)[C@@H]2CN3CC[C@@]4(C(=O)Nc5ccccc54)[C@@H]3CC12 (stereo not given in full) | 107%
25 | CC(=O)O[C@@H]1CC2C(C)(C)CCC(=O)[C@]2(C)C2CC[C@@]3(C)[C@H](c4ccoc4)OC(=O)C4OC43[C@@]21C (stereo not given in full) | 113%
26 | CCC(=O)OCC(=O)[C@@]1(OC(=O)CC)[C@@H](C)CC2C3CCC4=CC(=O)C=C[C@]4(C)C3(F)[C@@H](O)C[C@@]21C (stereo not given in full) | 125%
27 | C=C1C(N)CC2CC1C2(C)C (stereo not given) | 96.6%
28 | COC(=O)C[C@H]1C(C)(C)C(=O)[C@@H]2CC3=C4CC(=O)O[C@@H](c5ccoc5)[C@]4(C)CCC3C1(C)C2=O (stereo not given in full) | 102%
29 | Cc1ncc([N+](=O)[O-])n1CC(C)O (stereo not given) | 112%
30 | COc1ccc2nc(S(=O)Cc3ncc(C)c(OC)c3C)[nH]c2c1 (stereo not given) | 126%
31 | C[C@]12CCC(=O)C=C1CCC1C2[C@@H](O)C[C@@]2(C)C1CC[C@]2(O)C(=O)CO (stereo not given in full) | 113%
32 | O=c1c(-c2ccc(O)cc2)coc2c(C3O[C@H](CO)[C@@H](O)[C@H](O)[C@H]3O)c(O)ccc12 (stereo not given in full) | 105%
33 | C[N+]1(C)C[C@H](O)[C@H](C(=O)[O-])C1 | 94.3%
34 | CC[C@H]1OC(=O)[C@H](C)[C@@H](O[C@H]2C[C@@](C)(OC)[C@@H](O)[C@H](C)O2)[C@H](C)[C@@H](O[C@@H]2O[C@H](C)C[C@H](N(C)C)[C@H]2O)[C@](C)(O)C[C@@H](C)[C@@H]2N[C@@H](COCCOC)O[C@H]([C@H]2C)[C@]1(C)O | 117%
35 | COc1ccc2c(c1)CCC1C2CC[C@@]2(C)C1CC[C@@H]2O (stereo not given in full) | 111%
36 | COc1ccc2c(C)cc(=O)oc2c1 | 92.2%
37 | CC(C)=CC1C(C(=O)O)C1(C)C (stereo not given) | 121%
38 | CC(=O)Nc1ccc(O)cc1 | 90%
39 | CC[C@H]1OC(=O)[C@H](C)[C@@H](O[C@H]2C[C@@](C)(OC)[C@@H](O)[C@H](C)O2)[C@H](C)[C@@H](O[C@@H]2O[C@H](C)C[C@H](N(C)C)[C@H]2O)[C@](C)(OC)C[C@@H](C)C(=O)[C@H](C)[C@@H](O)[C@]1(C)O | 119%
40 | CC(=O)O[C@@H]1CC2C(C)(C)C(=O)CC[C@]2(C)C2CC[C@@]3(C)[C@H](c4ccoc4)OC(=O)C4OC43[C@@]21C (stereo not given in full) | 110%
